RORgamma inh = ROR gamma (mouse) transcription inhibition; Drosophila S2 Gal4-RORgamma UAS-luciferase reporter, 20 h; P51450; AID 2551; 310,000 compounds, 5.4% hits; Potency, µM (doses to about 53.6 µM), for the others: at the top dose activity change, negative = inhibition, most hits filed as inhibitors; further: on the % scale 0 is the no-effect control and ±100 the full control effect; nearly all actives have a fitted effect of over 60% in size
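Drosophila Schneider cells stably carrying a metallothionein-driven Gal4 DBD–ROR gamma fusion and a UAS-Photinus luciferase reporter were exposed to compound for 1 hr, then induced with copper sulfate (700 uM final) for 20 hr at ambient temperature before luminescence reading.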
PINK1 modulator = changes PINK1 expression. PINK1 immunofluorescence, high-content cytometry, 24 h. Potency, µM (top dose mostly 76.6 µM), for the others: top-dose activation (PINK1 increase), actives largely listed as activators. 410,000 compounds, 0.2% hits. AID 624263; active means well fitted activation curve with a large enough effect; inconclusive means small, poorly fitted or top-dose-only effect; cell line not stated here; further: % of control where 0% means no effect; nearly all actives have a fitted effect of over 65% in size
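Decision-based qHTS: stable cells, 24 h exposure to five compound concentrations, CCCP as control. Fixed cells stained for PINK1 plus nuclear, mitochondrial and cell markers, cytometer read.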
Epigenetic reg = epigenetic control regulation, reporter derepression | murine LDR cells, GFP reporter derepression, 30 h | 280,000 compounds, 0.2% hits | Potency, µM (top dose mostly 53.9 µM), for the others: at the top dose GFP activation, usual class: activators; further: % of control where 0% means no effect; nearly all actives have a fitted effect of over 60% in size
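Murine LDR cells bearing a silenced CMV-driven GFP reporter were exposed to compound for 30 h at 37 C. After PBS washes, GFP-positive cells (20-120 um objects) counted by laser-scanning microplate cytometry.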
VP16 counter = Gal4-VP16 reporter inhibition counter-screen. 310,000 compounds, 3.5% hits. Drosophila S2 Gal4-VP16 UAS-luciferase, luminescence, 20 h. AID 2546. Potency, µM (top dose mostly 53.6 µM), without a hit: at the highest dose activity, negative = inhibition, actives largely listed as inhibitors;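 further: Gal4-VP16 expression switched on by copper sulfate through the metallothionein promoter; on the % scale 0 is the no-effect control and ±100 the full control effect; nearly all actives have a fitted effect of over 50% in size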
Sfp PPTase inh = blocks B. subtilis Sfp PPTase activity; 310,000 compounds, 3.5% hits; Potency, µM, for inactives: largest response in the series, negative = inhibition, hits mostly inhibitors; Biochemical Sfp PPTase activity, qHTS; Q9F4F7;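 further: the enzyme is Sfp with the accession as filed and its product quenches rhodamine fluorescence; 0% = enzyme reaction without inhibitor and -100% = no enzyme wells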
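Reaction rates are the 30-min fluorescence difference (ex 525, em 598 nm) in wells containing 15 nM Sfp, 5 uM rhodamine-CoA and 12.5 uM BHQ-2-YbbR at pH 7.6 with 10 mM MgCl2.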
ClpP mod = qHTS Assay for Activators of ClpP; ATP-dependent Clp protease proteolytic subunit (Bacillus subtilis (strain 168)), P80244; purified B. subtilis ClpP, FRET peptide cleavage, 20 min; Potency, µM (titrated, usually from 57.5 µM), without a hit: at the highest dose activity change, negative = active; 340,000 compounds, 1.9% hits; active means well fitted falling curve with a large enough effect; inconclusive means small, poorly fitted or top-dose-only effect; inactive means no such curve, though single readings can be large or run the other way; further: the source files actives as falling curves though it sought activators and does not explain the sign; nearly all actives have a fitted effect of over 65% in size
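FRET quenching reversal measured ClpP activation: 10 microg/mL B. subtilis ClpP at pH 8 with the FRET-FV decapeptide, read at 430 nm after 320 nm excitation. The 20-min minus 0-min signal was scaled between DMSO/no-enzyme wells and ADEP (5.8 microM final).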
* = called active by the depositor; ! = not active in a repeat; [ ] = dose if it differs, or a comment. A selection: hits, their analogues and other compounds. The true share with any hit is near 8.1%. Unless noted, the call rests on the fitted dose curve; in most records, active means well fitted curve in the direction sought with a large enough effect; inconclusive means small, poorly fitted or top-dose-only effect, or another doubt; inactive means no such curve, though single readings can be large; an effect the other way counts as inactive or inconclusive. Potency means the concentration at half of the fitted maximal effect.

Results for CCOP(=S)(OCC)Oc1cc(C)oc(=O)c1Cl ?
RORgamma inh: 11%; PINK1 modulator: 4%; Epigenetic reg: 3%; VP16 counter: 0%; Sfp PPTase inh: 8.9µM*

How did CC(C)(C)c1ccc(-c2n[nH]c(=S)n2CCCN2CCOCC2)cc1 do in these assays?
RORgamma inh: 7.9µM*; PINK1 modulator: -1%; Epigenetic reg: 0%; VP16 counter: -26%; Sfp PPTase inh: 3%

How did CC(C)CCOC(=O)c1c(N)n(CC2CCCO2)c2nc3ccccc3nc12 (stereo unspecified) do in these assays?
RORgamma inh: -2%; PINK1 modulator: -1%; Epigenetic reg: -1%; VP16 counter: -3%; Sfp PPTase inh: -16%; ClpP mod: 28µM*

Results for CCOP(=S)(OCC)Oc1cc(C)oc(=O)c1 ?
RORgamma inh: -9%; PINK1 modulator: -1%; Epigenetic reg: -2%; VP16 counter: 3%; Sfp PPTase inh: 20µM*; ClpP mod: -1%

What do the screens show for `c1ccc2sc(C3(N4CCCC4)CCCCC3)cc2c1`?
Epigenetic reg: 0%; Sfp PPTase inh: 9%

How did O=C(Cc1c(Cl)cccc1Cl)N1CCN(Cc2ccccc2)CC1 do in these assays?
RORgamma inh: 5%; PINK1 modulator: 0%; VP16 counter: -22%; Sfp PPTase inh: -1%; ClpP mod: -4%

How did Cc1oc(-c2ccccc2)nc1CN1C(=O)C(C)N=C(c2ccccc2F)c2cc(Cl)ccc21 (stereo unspecified) do in these assays?
RORgamma inh: 13µM*; PINK1 modulator: 4%; Epigenetic reg: 10%; VP16 counter: -11%; Sfp PPTase inh: -12%; ClpP mod: 0%

Results for c1cc2cc(c1)C[n+]1ccc(c3ccccc31)NCc1ccc(cc1)CNc1cc[n+](c3ccccc13)C2 ?
RORgamma inh: 0%; Epigenetic reg: 0%; VP16 counter: -19%; Sfp PPTase inh: 2%

Results for CN(C)c1nc(-c2ccccc2)[n+](C)s1 ?
RORgamma inh: -2%; PINK1 modulator: -5%; Epigenetic reg: -2%; VP16 counter: 3%; Sfp PPTase inh: 18µM*; ClpP mod: -9%

Results for CCOP(=S)(OCC)Oc1ccc2c(C)c(Cl)c(=O)oc2c1 ?
RORgamma inh: -6%; PINK1 modulator: 0%; Epigenetic reg: 1%; VP16 counter: -5%; Sfp PPTase inh: 8%; ClpP mod: -3%

What do the screens show for `CCOP(=S)(OCC)Oc1ccc(Cl)cc1Cl`?
RORgamma inh: 17%; VP16 counter: -8%; Sfp PPTase inh: inconclusive

What do the screens show for `O=C(Nc1ccccc1)c1c(O)[nH]c(=S)[nH]c1=O`?
PINK1 modulator: 0%; ClpP mod: 2%

What do the screens show for `O=C1NC(=S)NC(=O)C1=Cc1cccn1-c1ccc(O)cc1`?
RORgamma inh: 2.8µM*; PINK1 modulator: 0%; Epigenetic reg: 0%; VP16 counter: 8.9µM*; Sfp PPTase inh: 18µM*; ClpP mod: 0%

How did CCOC(=O)c1ccc(N2C(=O)CC(N3CC=C(c4ccc(F)cc4)CC3)C2=O)cc1 (stereo unspecified) do in these assays?
RORgamma inh: 47%; PINK1 modulator: 1%; Epigenetic reg: -2%; VP16 counter: -9%; Sfp PPTase inh: 32µM*; ClpP mod: -6%

Results for CN1C(=O)N(C)C(=O)C2(Cc3c(nc4ccccn4c3=O)N3CCC(Cc4ccccc4)CC32)C1=O (stereo unspecified) ?
RORgamma inh: 1%; Epigenetic reg: 0%; VP16 counter: 6%; Sfp PPTase inh: -1%

Results for CC(=O)OCC1=C(C(=O)O)N2C(=O)C(NC(=O)CCCC(N)C(=O)O)C2SC1 (stereo unspecified) ?
RORgamma inh: 2%; Epigenetic reg: 1%; VP16 counter: 2%; Sfp PPTase inh: -11%

How did C[C@@H]1C[C@@H]([C@H](O)CC2CC(=O)NC(=O)C2)C(=O)[C@@H](C)C1 do in these assays?
RORgamma inh: 0.32µM*!; PINK1 modulator: -1%; Epigenetic reg: inconclusive; VP16 counter: 0.0089µM*!; Sfp PPTase inh: 8%; ClpP mod: -2%

How did Cc1ccc(N2C(=O)NC(=O)/C(=C\c3ccsc3)C2=O)cc1C do in these assays?
RORgamma inh: 4%; Epigenetic reg: -1%; VP16 counter: 2%; Sfp PPTase inh: 50µM*

What do the screens show for `CC(C)(C)NC(=S)/N=C(\N)N[N+](=O)[O-]`?
RORgamma inh: 10µM*; PINK1 modulator: 1%; Epigenetic reg: 0%; VP16 counter: inconclusive; Sfp PPTase inh: inconclusive; ClpP mod: 1%

Results for COc1ccc(CN2CCN(C(=O)Cn3c(=O)oc4cc(Cl)ccc43)CC2)c(OC)c1OC ?
RORgamma inh: inconclusive; PINK1 modulator: 5%; VP16 counter: inconclusive; Sfp PPTase inh: 16%; ClpP mod: 1%

What do the screens show for `CN1C(=O)C(=Cc2ccccc2OCCOc2ccc([N+](=O)[O-])cc2)C(=O)N(C)C1=O`?
RORgamma inh: 4%; PINK1 modulator: 2%; Epigenetic reg: 4%; VP16 counter: -4%; Sfp PPTase inh: 71µM*

What do the screens show for `CC(=O)Nc1c2sscc-2n(C)c1=O`?
RORgamma inh: 0.4µM*; Epigenetic reg: 2%; VP16 counter: 0.25µM*; Sfp PPTase inh: inconclusive

What do the screens show for `CN(C)c1ccc(NC(=O)CN2C(=O)CN=C(c3ccccc3)c3cc(Cl)ccc32)cc1`?
RORgamma inh: 5%; PINK1 modulator: 1%; Epigenetic reg: 3%; VP16 counter: 0%; Sfp PPTase inh: 79µM*; ClpP mod: -3%

How did C[C@@H]1Cc2c(Cl)cc(C(=O)N[C@@H](Cc3ccccc3)C(=O)O)c(O)c2C(=O)O1 do in these assays?
RORgamma inh: inconclusive; Epigenetic reg: 2%; VP16 counter: 22µM*; Sfp PPTase inh: 2%

What do the screens show for `COc1ccc(N2C(=O)NC(=O)/C(=C/c3ccc([N+](=O)[O-])s3)C2=O)cc1`?
RORgamma inh: 12%; PINK1 modulator: 0%; Epigenetic reg: -2%; VP16 counter: 3%; Sfp PPTase inh: 25µM*; ClpP mod: -5%

How did COc1ccc(C2=NCC(=S)Nc3ccc(Cl)cc32)cc1Cl do in these assays?
RORgamma inh: 2.8µM*; PINK1 modulator: 4%; Epigenetic reg: 4%; VP16 counter: 8.9µM*; Sfp PPTase inh: 18%; ClpP mod: -1%

How did C[C@H](CCC(=O)O)[C@H]1CC[C@@H]2[C@H]3CC[C@H]4C[C@H](O)CC[C@]4(C)[C@@H]3CC[C@@]21C do in these assays?
RORgamma inh: 16%; Epigenetic reg: 5%; VP16 counter: -10%; Sfp PPTase inh: -21%

Results for COc1ccc2c3c([nH]c2c1)C(C)=NCC3 ?
RORgamma inh: inconclusive; PINK1 modulator: 3%; Epigenetic reg: inconclusive; VP16 counter: 3%; Sfp PPTase inh: 18%; ClpP mod: 4%

Compound activity from PubChem BioAssay.
